Several values for one entry are separate records, joined by “and”; a condition that tells them apart may be missing. Equal values may be shown once. Values without a mark were called inactive. Inconclusive results are not listed. Activity calls are given as the source filed them. Unless noted, calls come from the whole dose curve; as a rule, active = well fitted curve in either direction with a large enough effect (not every such curve was filed as active); inconclusive = small, poorly fitted or top-dose-only effect, or another doubt; inactive = flat fitted curve, though single readings scatter.
What was measured:
[1] = biological target: Lysosomal acid glucosylceramidase (Homo sapiens) (UniProt P04062); assay: Glucocerebrosidase-p2 (AID 348; in the data active = potency below about 10 µM; note: potency is the fitted concentration of half-maximal effect); details: purified GBA, blue fluorogenic substrate, 40 min
Chain of Lysosomal acid glucosylceramidase (Homo sapiens) (P04062 whole entry, looked up): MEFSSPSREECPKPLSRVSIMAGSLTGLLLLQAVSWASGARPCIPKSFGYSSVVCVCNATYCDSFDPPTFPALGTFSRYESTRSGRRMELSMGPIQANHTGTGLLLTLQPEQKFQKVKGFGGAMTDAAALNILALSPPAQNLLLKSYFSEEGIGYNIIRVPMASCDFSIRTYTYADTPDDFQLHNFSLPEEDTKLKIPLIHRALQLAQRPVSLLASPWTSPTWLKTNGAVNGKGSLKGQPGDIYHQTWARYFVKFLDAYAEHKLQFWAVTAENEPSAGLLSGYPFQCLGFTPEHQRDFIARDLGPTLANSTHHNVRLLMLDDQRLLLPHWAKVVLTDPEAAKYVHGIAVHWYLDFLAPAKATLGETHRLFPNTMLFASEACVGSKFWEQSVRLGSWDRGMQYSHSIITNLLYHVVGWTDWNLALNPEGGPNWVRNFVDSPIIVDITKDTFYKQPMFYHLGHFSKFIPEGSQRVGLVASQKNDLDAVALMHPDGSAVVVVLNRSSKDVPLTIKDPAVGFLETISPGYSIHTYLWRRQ
Summary of the method: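 Normal human glucocerebrosidase (0.2 nM) with blue fluorogenic substrate (80 uM final) in citrate/phosphate pH 5.9 with 10mM sodium taurocholate, 0.01% tween-20; 40 min RT, NaOH/glycine stop; fluorescence Ex 365/Em 440; AC50 from a titration from 0.6 nM upwards.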

[2] = AP1 Signaling Pathway (AID 357); details: ME-180 (cervical carcinoma) AP-1-bla reporter, EGF-induced, beta-lactamase ratio, 5 h;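 note: ME-180 reporter cells stimulated with EGF at its EC50 level; % is set by controls: 0 for no effect and ±100 for the full control effect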
Summary of the method: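 Cells are seeded overnight, exposed to compound titrations and an EC50 level of EGF for 5 hours at 37 °C, then loaded with CCF4 dye for 2.5 hours. Beta-lactamase activity under the AP-1 element is read as a blue/green ratio.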

[3] = Cell Viability - BJ (AID 421; calls by dose curve;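 note: potency is the fitted concentration of half-maximal effect; cells exposed to compound for 40 hours at 37 °C before readout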); details: BJ fibroblast viability, qHTS
Summary of the method: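 Quantitative HTS: ATP depletion in BJ cells after 40 hr compound exposure in complete culture medium, detected with CellTiter-Glo; AC50 from standard Hill fits.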

[4] = Cell Viability - Jurkat (AID 426;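 active = dose-dependent loss of cell ATP signal giving a full or clear fitted curve, ranked by lower potency value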;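 note: potency is the fitted concentration of half-maximal effect; cells exposed to compound for 40 hours at 37 °C before ATP read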); details: qHTS
Summary of the method: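 Cytotoxicity taken as drop in cellular ATP (CellTiter-Glo luminescence, 20 min room temperature) after 40 hr, 37C treatment of 5000 Jurkat Clone E6-1 cells per well; concentration-response fitted with Hill equation for AC50.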

[5] = Cell Viability - Hek293 (AID 427;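 active = compounds whose dose-response curve shows a full or clear partial loss of cell viability, called from curve shape rather than a numeric limit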;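 note: potency is the fitted concentration of half-maximal effect; cells exposed to compound for 40 hours at 37 °C before reading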); details: qHTS
Summary of the method: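 AC50 values derive from Hill-modelled concentration-response of ATP-based luminescence, normalized between DMSO-only and 100 uM tamoxifen controls. Cells were exposed in complete culture medium for 40 hr at 37 °C before detection.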

[6] = Cell Viability - HepG2 (AID 433; calls by dose curve;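 note: potency is the fitted concentration of half-maximal effect; cells exposed to compound for 40 hours; potency for ATP loss meaning cytotoxicity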); details: qHTS
Summary of the method: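 HepG2 cells, 1500 per well, treated 40 hr at 37 °C in complete medium; viability from intracellular ATP by CellTiter-Glo luminescence. Normalized to DMSO and 100 uM tamoxifen; AC50 from Hill fit of qHTS concentration-response.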

[7] = Cell Viability - MRC5 (AID 434; calls by dose curve;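 note: potency is the fitted concentration of half-maximal effect; cells exposed to compound for 40 hours at 37 °C; potency reflects cytotoxicity seen as loss of intracellular ATP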); details: MRC5 lung fibroblast viability, qHTS
Summary of the method: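 AC50 values come from Hill-equation fits of intracellular ATP loss, measured by CellTiter-Glo luminescence. Normal lung fibroblasts (MRC5) had 40 hr compound treatment at 37 C, normalized between DMSO and 100 uM tamoxifen.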

[8] = Cell Viability - SK-N-SH (AID 435; calls by dose curve;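 note: potency is the fitted concentration of half-maximal effect; compound exposure lasted 40 h at 37 °C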); details: SK-N-SH neuroblastoma cell viability qHTS
Summary of the method: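 SK-N-SH neuroblastoma cells (1500/well) treated 40 h at 37 °C in complete medium; viability read as cellular ATP by CellTiter-Glo luminescence. Normalized to DMSO and 100 uM tamoxifen; AC50 from Hill fits of qHTS concentration-response.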

[9] = biological target: Cytochrome P450 1A2 (Homo sapiens) (UniProt P05177); assay: p450-cyp1a2 (AID 410; calls by dose curve; note: potency is the fitted concentration of half-maximal effect;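 for activity change, negative = inhibition: -100% = full effect of reference inhibitor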); details: recombinant CYP1A2, luciferin-ME demethylation, luminescence; series mostly up to 57 µM
Chain of Cytochrome P450 1A2 (Homo sapiens) (P05177 whole entry, looked up): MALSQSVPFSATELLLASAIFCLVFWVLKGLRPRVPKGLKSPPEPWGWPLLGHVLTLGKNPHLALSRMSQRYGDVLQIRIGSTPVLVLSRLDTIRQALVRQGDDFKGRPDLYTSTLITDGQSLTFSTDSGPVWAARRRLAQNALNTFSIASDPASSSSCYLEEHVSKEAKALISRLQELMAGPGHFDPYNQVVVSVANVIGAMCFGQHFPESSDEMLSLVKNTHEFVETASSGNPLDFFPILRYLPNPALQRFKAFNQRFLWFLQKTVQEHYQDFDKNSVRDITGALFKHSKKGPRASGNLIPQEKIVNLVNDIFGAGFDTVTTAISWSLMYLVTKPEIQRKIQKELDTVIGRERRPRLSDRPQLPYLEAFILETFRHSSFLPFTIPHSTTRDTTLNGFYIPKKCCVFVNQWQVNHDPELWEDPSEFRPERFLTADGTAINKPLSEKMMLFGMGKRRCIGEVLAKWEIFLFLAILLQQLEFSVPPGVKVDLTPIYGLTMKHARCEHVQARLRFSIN
Summary of the method: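 Luminescent demethylation readout: Luciferin-ME (100uM, equal to Km) turned over by 20nM CYP1A2 for 60 min at room temperature after NADPH regeneration addition, following 10 min compound preincubation. Normalization used 57 uM furafylline as full inhibition.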

[10] = NFAT Signaling Pathway (AID 444); details: Jurkat NFAT-bla M1, carbachol, beta-lactamase ratio, 5 h;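 note: carbachol stimulus at about its EC50 of 1 µM final; % is set by controls: 0 for no effect and ±100 for the full control effect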
Summary of the method: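 Read-out: CCF4 FRET ratio (460 nm/530 nm) after 1 h RT dye loading, used for %activity and AC50 from titration series. Cells: Jurkat NFAT-β-lactamase/M1 line, treated with compound plus 1 uM carbachol for 5 h, 37 °C.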

[11] = at 38 µM (top of the series) unless noted

CN(C)c1ccc(C(=C2C=CC(=[N+](C)C)C=C2)c2ccccc2)cc1
Potency [1]: > 11.4 µM
activity change, negative = inhibition ([2]; at 7.69 µM (top of the series)): 0.139%
Potency [3]: 1.14 µM (active)
Potency [4]: 0.0233 µM (active)
Potency [5]: 0.244 µM (active)
Potency [6]: 0.494 µM (active)
Potency [7]: 0.458 µM (active)
Potency [8]: 0.052 µM (active)

O=C(O)c1cc(=O)c2c(Cl)cc(Cl)cc2[nH]1
activity change, negative = inhibition ([2]; at 38 µM (top of the series)): -8.48%
Potency [9]: inactive
activity change, negative = inhibition [10, 11]: 0.544%

O=c1[nH]c2cc([N+](=O)[O-])c([N+](=O)[O-])cc2[nH]c1=O
activity change, negative = inhibition ([2]; at 38 µM (top of the series)): -3.93%
Potency [9]: inactive
activity change, negative = inhibition [10, 11]: 4.52%

CCCSc1ccc2nc(NC(=O)OC)[nH]c2c1
activity change, negative = inhibition ([2]; at 17.2 µM (top of the series)): 11.3% and 5.12%
Potency [9]: 0.398 µM (active)

NC(N)=NC(=O)c1nc(Cl)c(N2CCCCCC2)nc1N
activity change, negative = inhibition ([2]; at 38 µM (top of the series)): 21.5%
Potency [9]: 1 µM (active)

CC(C)Cc1ccc([C@H](C)C(=O)O)cc1
activity change, negative = inhibition ([2]; at 17.2 µM (top of the series)): -1.53%
activity change, negative = inhibition ([2]; at 38 µM (top of the series)): -1.91% and 13.2%
activity change, negative = inhibition ([10]; at 17.2 µM (top of the series)): -2.57%
activity change, negative = inhibition ([10]; at 38 µM (top of the series)): -3.84% and 2.4%

CCCN(CC1CC1)c1nc(C)nc(Nc2c(Cl)cc(Cl)cc2Cl)c1Cl
activity change, negative = inhibition ([2]; at 38 µM (top of the series)): 18.7%
Potency [9]: inactive

N#C/C(=C\c1ccc(O)c(O)c1)C(=O)NCCCc1ccccc1
activity change, negative = inhibition ([2]; at 17.2 µM (top of the series)): -12.8%
Potency [9]: 12.6 µM (active)

Cc1nc2sccn2c(=O)c1CCN1CCC(=C(c2ccccc2)c2ccc(F)cc2)CC1
activity change, negative = inhibition ([2]; at 17.2 µM (top of the series)): -10.2%
activity change, negative = inhibition ([2]; at 38 µM (top of the series)): 8.49%

NCCSSCCN
Potency [1]: > 11.4 µM
activity change, negative = inhibition ([2]; at 7.69 µM (top of the series)): -2.06%
activity change, negative = inhibition ([2]; at 38 µM (top of the series)): -9.31%
activity change, negative = inhibition ([10]; at 7.69 µM (top of the series)): 0.926%
activity change, negative = inhibition ([10]; at 38 µM (top of the series)): -3.66%

CN=c1nc(-c2ccccc2)n(-c2ccccc2)s1
activity change, negative = inhibition ([2]; at 38 µM (top of the series)): 20.8%
Potency [9]: 5.01 µM (active)

COc1cc2c(CCNC(C)=O)c[nH]c2cc1Cl
activity change, negative = inhibition ([2]; at 38 µM (top of the series)): -0.206%
Potency [9]: 1 µM (active) and 126 nM (active)
activity change, negative = inhibition [10, 11]: -9.13%

NC[C@@H]1O[C@H](C23CC4CC(CC(C4)C2)C3)Cc2c1ccc(O)c2O
activity change, negative = inhibition ([2]; at 38 µM (top of the series)): -6.97%

COc1ccccc1CNCCCCCCNCCCCCCCCNCCCCCCNCc1ccccc1OC
activity change, negative = inhibition ([2]; at 38 µM (top of the series)): -8.92%

c1ccc(-c2ccccn2)nc1
activity change, negative = inhibition ([2]; at 38 µM (top of the series)): 11.7%
Potency [9]: 25.1 µM (active)
activity change, negative = inhibition [10, 11]: -2.98%

O=C(O)CC[C@@H](C(=O)O)N1C(=O)c2ccccc2C1=O
Potency [1]: > 11.4 µM
activity change, negative = inhibition ([2]; at 7.69 µM (top of the series)): -7.49%
activity change, negative = inhibition ([2]; at 38 µM (top of the series)): 3.98%
Potency [9]: inactive
activity change, negative = inhibition ([10]; at 7.69 µM (top of the series)): 15.2%
activity change, negative = inhibition ([10]; at 38 µM (top of the series)): -1.84%

N#C/C(=C\c1ccc(O)c(O)c1)C(=O)NCc1ccccc1
activity change, negative = inhibition ([2]; at 38 µM (top of the series)): -8.08%
Potency [9]: 12.6 µM (active) and 7.94 µM (active)
activity change, negative = inhibition [10, 11]: -14.7%

Cc1ccc(C(=O)c2ccc(CC(=O)O)n2C)cc1
activity change, negative = inhibition ([2]; at 17.2 µM (top of the series)): 6.83%
Potency [9]: inactive
activity change, negative = inhibition [10, 11]: -1.3% [at 17.2 µM]

COC(=O)c1c(C)[nH]c(C)c1C(=O)c1ccccc1Cc1ccccc1
activity change, negative = inhibition ([2]; at 38 µM (top of the series)): -27.5%
Potency [9]: 1.26 µM (active) and 251 nM (active)
activity change, negative = inhibition [10, 11]: 4.44%

CNCC[C@H](Oc1ccc(C(F)(F)F)cc1)c1ccccc1
activity change, negative = inhibition ([2]; at 17.2 µM (top of the series)): 21.4%
activity change, negative = inhibition ([2]; at 38 µM (top of the series)): 29.8% and 23.7%
activity change, negative = inhibition [10, 11]: -28% and -21.6% and -27.9%

CN1[C@@H](CC(=O)c2ccccc2)CCC[C@H]1C[C@H](O)c1ccccc1
activity change, negative = inhibition ([2]; at 17.2 µM (top of the series)): 1.25%

Cc1cc(NC(=O)Nc2ccc3c(ccn3C)c2)sn1
activity change, negative = inhibition ([2]; at 38 µM (top of the series)): -21.3%
Potency [9]: 10 µM (active) and 5.01 µM (active)
activity change, negative = inhibition [10, 11]: 10.3%

O=C(c1cc(O)c(O)c([N+](=O)[O-])c1)c1ccccc1F
activity change, negative = inhibition ([2]; at 38 µM (top of the series)): -17.8%
Potency [9]: inactive
activity change, negative = inhibition [10, 11]: 0.576%

Clc1ccccc1-c1nc(-c2ccncc2)no1
Potency [1]: > 11.4 µM
activity change, negative = inhibition ([2]; at 7.69 µM (top of the series)): -0.307%
Potency [9]: 0.0794 µM (active)
activity change, negative = inhibition [10, 11]: -8.15% [at 7.69 µM]

Nc1cc(-c2ccncc2)c[nH]c1=O
activity change, negative = inhibition ([2]; at 17.2 µM (top of the series)): -9.46%
Potency [9]: 15.8 µM (active)
activity change, negative = inhibition [10, 11]: -1.83% [at 17.2 µM]

Fc1ccc(C(OCCCc2cnc[nH]2)c2ccc(F)cc2)cc1
activity change, negative = inhibition ([2]; at 38 µM (top of the series)): 26.5%

O=c1[nH]c2ccccc2n1CCCN1CCN(C(c2ccccc2)c2ccccc2)CC1
activity change, negative = inhibition ([2]; at 17.2 µM (top of the series)): -6.95%
activity change, negative = inhibition ([2]; at 38 µM (top of the series)): -17.6%

COc1ccccc1N1CCN(CCCCNS(=O)(=O)c2cccc3c(N(C)C)cccc23)CC1
activity change, negative = inhibition ([2]; at 38 µM (top of the series)): 1.98%

C[N+](C)(CCCCCC[N+](C)(C)CCCN1C(=O)c2cccc3cccc(c23)C1=O)CCCN1C(=O)c2cccc3cccc(c23)C1=O
activity change, negative = inhibition ([2]; at 38 µM (top of the series)): 14%

CN1[C@@H]2CC[C@H]1CC(OC(c1ccccc1)c1ccccc1)C2 (stereo not given in full)
Potency [1]: > 11.4 µM
activity change, negative = inhibition ([2]; at 7.69 µM (top of the series)): 12.3%
Potency [9]: inactive
activity change, negative = inhibition [10, 11]: -83.5% [at 7.69 µM] (active)

O=Nc1ccc2oc(=O)ccc2c1
activity change, negative = inhibition ([2]; at 38 µM (top of the series)): 22.8%

Reference: PubChem BioAssay (NCATS)
